From the supplement of paper PMC8007513 come the findings set out here.

The subject of the assay is Trichoderma virens ATCC 9645. Kind of assay: growth yield (OD600) relative to untreated control; higher = less growth inhibition. Particulars: compound concentration: 100 uM. In short, it runs like this:
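Spores of Trichoderma virens ATCC 9645, taken from potato dextrose agar plates grown for 7 days, were suspended at 15,000 spores ml^−1 in potato dextrose broth. In 96-well plates, 100 μl aliquots held library compounds at 100 μM final, either alone or together with a biocide at 200 ng ml^−1, and were grown at 30 °C. A BioTek EL800 read OD600 at 40 h and 72 h. Growth values are given relative to the control lacking both agents and are means of duplicate screens.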

Where a name gives a salt, the structure may show the parent alone. ± gives the standard error. The whole screen tested about 1,300 compounds, of which about 75 (6%) showed an effect of 50% or more. The list comes from a sample in which strong results are over-represented; it also holds similar structures and randomly drawn compounds.

In the case of `N[C@@H]1CCCCN(c2c(F)cc3c(=O)c(C(=O)O)cn(C4CC4)c3c2Cl)C1` [Besifloxacin hydrochloride], the growth yield was determined as 93.4 ± 6.3% (40 h) and 91.6 ± 8.3% (72 h).
`OCCN1C[C@H](O)[C@@H](O)[C@H](O)[C@H]1CO` [Miglitol] came in with a growth yield (40 h) of 101 ± 3% and a growth yield (72 h) of 103 ± 3.1%.
On to `CCn1cc(C(=O)O)c(=O)c2cnc(N3CCCC3)nc21` [Piromidic acid], for which the growth yield runs as follows: (40 h) 90.5 ± 5.7%; (72 h) 92.1 ± 4%.
Regarding `COc1cc2ncnc(Nc3ccc(F)c(Cl)c3)c2cc1OCCCN1CCOCC1` [Gefitinib], the growth yield runs as follows: (40 h) 7.47 ± 0.16%; (72 h) 6.29%.
As to `CN1[C@@H]2CC[C@H]1C[C@@H](OC(=O)c1c[nH]c3ccccc13)C2` [Tropisetron hydrochloride], the growth yield (40 h) came out at 104 ± 10% and the growth yield (72 h) is 104 ± 8.6%.
In the case of `CCCOc1ccccc1-c1nc2[nH]nnc2c(=O)[nH]1` [Zaprinast], the growth yield by setting is: (40 h) 99.1%; (72 h) 106 ± 1.1%.
Consider `O=C(NCCO[N+](=O)[O-])c1cccnc1` [Nicorandil], for which the growth yield was 102.9 ± 0.32% (40 h) and 102 ± 4.2% (72 h).
`C#Cc1cccc(Nc2ncnc3cc(OCCOC)c(OCCOC)cc23)c1` [Erlotinib]: the growth yield (40 h) was 108% and the growth yield (72 h) worked out at 105%.
`NC[C@@H]1O[C@H](O[C@H]2[C@@H](O)[C@H](O[C@@H]3[C@@H](O)[C@H](N)C[C@H](N)[C@H]3O[C@H]3O[C@H](CO)[C@@H](O)[C@H](O)[C@H]3N)O[C@@H]2CO)[C@H](N)[C@@H](O)[C@@H]1O` [Paromomycin sulfate]: the growth yield reads like this: (40 h) 102.6 ± 0.32%; (72 h) 96.59 ± 0.32%.
In the case of `N=C(N)NC(=O)Cc1c(Cl)cccc1Cl` [Guanfacine hydrochloride], the growth yield was 97.1 ± 1.4% (40 h) and 101.3 ± 0.63% (72 h).
As to `CN(C)CCCN1c2ccccc2Sc2ccc(Cl)cc21` [Chlorpromazine hydrochloride], the growth yield reads like this: (40 h) 68.8 ± 2.1%; (72 h) 86.52 ± 0.32%.
In turn, `CCCCC[C@H](O)/C=C/[C@H]1[C@H](O)CC(=O)[C@@H]1CCCCCCC(=O)O` [Alprostadil] gave a growth yield (40 h) of 107 ± 8.4% and a growth yield (72 h) of 101 ± 6.2%.
Take `COc1ccc(C(=O)c2ccccc2)c(O)c1` [Oxybenzone]: the growth yield amounted to 53.8 ± 4.3% (40 h) and 62.9% (72 h).
Regarding `CC(C)[C@H](N)C(=O)OCCOCn1cnc2c(=O)nc(N)[nH]c21` [Valacyclovir hydrochloride], the growth yield by setting is: (40 h) 102%; (72 h) 103%.
Take `CCCCCNC(=N)N/N=C/c1c[nH]c2ccc(OC)cc12` [Tegaserod maleate]: the growth yield worked out at 5.24 ± 0.16% (40 h) and 3.88 ± 0.52% (72 h).
Consider `CCCCCCCCCCCCCCCC[N+](C)(C)CCN(Cc1ccc(OC)cc1)c1ncccn1` [Thonzonium bromide], for which the growth yield worked out at 0% (40 h) and 0% (72 h).
Consider `CN(C)CCOC1=Cc2ccccc2Sc2ccc(Cl)cc21` [Zotepine], for which the growth yield came to 89.7 ± 14% (40 h) and 114 ± 11% (72 h).
With `CC(C)(C)NC(=O)[C@H]1CC[C@H]2[C@@H]3CC[C@H]4NC(=O)C=C[C@]4(C)[C@H]3CC[C@]12C` [Finasteride], the growth yield (40 h) is 84 ± 5.9% and the growth yield (72 h) stood at 81.1 ± 2%.
The like results for `Nc1c2ccccc2nc2ccccc12` [Aminacrine] were, in that order, 98.64 ± 0.48% and 96.9 ± 2.9%.
In the case of `Clc1ccc2c(c1)CCc1cccnc1C2=C1CCNCC1` [Desloratadine], the growth yield turned out to be 106 ± 6.8% (40 h) and 105 ± 4.8% (72 h).
Consider `CC/C(=C(\c1ccccc1)c1ccc(OCCN(C)C)cc1)c1ccccc1` [Tamoxifen citrate], for which the growth yield runs as follows: (40 h) 1.11 ± 0.48%; (72 h) 1.26 ± 0.21%.
`CCCCN(CCCC)CCCOC(=O)c1ccc(N)cc1` [Butacaine]: the growth yield is, setting by setting: (40 h) 95.5 ± 4.9%; (72 h) 98.5 ± 4.1%.
The like results for `CSc1ccc2c(c1)C(N1CCN(C)CC1)Cc1ccccc1S2` (centres undefined) [Methiothepin maleate] were, in that order, 43.5 ± 3.5% and 75.4 ± 3.2%.
For the compound `CNCC(O)c1ccc(OC(=O)C(C)(C)C)c(OC(=O)C(C)(C)C)c1` (stereo not drawn) [Dipivefrin hydrochloride], the growth yield came to 99.28 ± 0.79% (40 h) and 100.2 ± 0.94% (72 h).
On to `O=C1C(O)=C([C@H]2CC[C@H](c3ccc(Cl)cc3)CC2)C(=O)c2ccccc21` [Atovaquone], for which the growth yield is, setting by setting: (40 h) 95.1 ± 4.3%; (72 h) 97.4 ± 1.6%.
Take `c1ccc2c(CC3=NCCN3)cccc2c1` [Naphazoline hydrochloride]: the growth yield by setting is: (40 h) 101 ± 2.4%; (72 h) 100%.
Take `CCCCCCCN(CC)CCCC(O)c1ccc(NS(C)(=O)=O)cc1` (centres undefined) [Ibutilide fumarate]: the growth yield by setting is: (40 h) 100 ± 2.9%; (72 h) 101 ± 2.5%.
As for `Cc1ccc(O)c([C@H](CCN(C(C)C)C(C)C)c2ccccc2)c1` [Tolterodine tartrate], the growth yield turned out to be 96.7 ± 2.7% (40 h) and 97.95 ± 0.42% (72 h).
The like results for `CCCCc1oc2ccc(NS(C)(=O)=O)cc2c1C(=O)c1ccc(OCCCN(CCCC)CCCC)cc1` [Dronedarone hydrochloride] were, in that order, 6.19 ± 1.8% and 1.99 ± 0.52%.
`COc1ccc(-c2cc(=S)ss2)cc1` [Anethole-trithione]: the growth yield by setting is: (40 h) 76.4 ± 9.1%; (72 h) 77.5 ± 7.2%.
The like results for `CC(=O)[C@H]1CC[C@H]2[C@@H]3C=CC4=CC(=O)CC[C@@]4(C)[C@@H]3CC[C@]12C` [Dydrogesterone] were, in that order, 78.3 ± 1.1% and 79.9 ± 2.1%.
`Clc1ccc(CCC(Cn2ccnc2)Sc2c(Cl)cccc2Cl)cc1` (centres undefined) [Butoconazole nitrate]: the growth yield (40 h) is 3.49% and the growth yield (72 h) worked out at 2.31%.
